Bioassay records (PubChem BioAssay)
In the library only some 2.9% were active in any assay of this set; here they are far more common.
BioA inh – blocks M. tuberculosis BioA enzyme activity; purified M. tuberculosis BioA enzyme, plate reader; inhibition, % at 9.99 µM; 360,000 tested, 0.096% active; in the data active = inhibition above about 40%
Mtb hypoxia rep – inhibitors of hypoxia-regulated fluorescent reporter in Mycobacterium tuberculosis. M. tuberculosis hypoxia-regulated fluorescent reporter, fluorescence. AID 1159583. fluorescence inhibition, % (no concentration beside the values). 300,000 tested, 0.1% active; in the data active = fluorescence inhibition mostly above about 23%, no sharp cut-off; inactive = mostly below about 17%
Mtb FBA inh – inhibitors of M. tuberculosis fructose-bisphosphate aldolase. purified M. tuberculosis FBA, fluorescence read-out. inhibition, % at 1 µM. 360,000 tested, 2.3% active
Target sequence (P9WQA3 whole entry, looked up): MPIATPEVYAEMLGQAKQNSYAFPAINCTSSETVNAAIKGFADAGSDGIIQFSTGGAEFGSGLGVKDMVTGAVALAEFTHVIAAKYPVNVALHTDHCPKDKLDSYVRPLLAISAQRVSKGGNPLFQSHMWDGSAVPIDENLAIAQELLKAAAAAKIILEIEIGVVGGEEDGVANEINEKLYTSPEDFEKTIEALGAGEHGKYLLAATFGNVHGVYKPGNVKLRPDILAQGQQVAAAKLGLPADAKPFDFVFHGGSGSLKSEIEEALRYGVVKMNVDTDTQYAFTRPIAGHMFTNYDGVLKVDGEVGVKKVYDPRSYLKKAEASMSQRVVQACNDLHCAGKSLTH
GDH-TPI counter-1 – inhibits GDH-TPI coupling enzymes, artifact for Mtb FBA screen. GDH-TPI coupled enzyme counterscreen, NADH absorbance. inhibition, % at 4.8 µM. 360,000 tested, 1.2% active. AID 588335; in the data active = inhibition above about 30%
FadD28 binding – inhibitors of Mycobacterium tuberculosis FadD28 bisubstrate binding; FadD28 bisubstrate probe binding, fluorescence polarization; inhibition, % at 12.5 µM; 360,000 tested, 0.22% active; AID 588549; in the data active = inhibition above about 8.5%, passing the limit was not always enough
Mtb FBA inh conf – Mtb FBA inhibition, confirmed; purified M. tuberculosis FBA, fluorescence read-out; inhibition, % at 1 µM; 5,600 tested, 78% active; shares compounds with Mtb FBA inh; AID 651616
GDH-TPI counter-2 – inhibits GDH-TPI coupling enzymes, flagging Mtb FBA hits; shares compounds with Mtb FBA inh; GDH-TPI coupled enzyme counterscreen, fluorescence; inhibition, % at 1 µM; 5,600 tested, 81% active; AID 652141; in the data active = inhibition above about 10%
Numbers stand for hits; - = inactive; ? = inconclusive; . = no result shown; + = active, no number. Rule as the data show it, unless noted: active = inhibition above about 27%; inactive = the rest.

SMILES	BioA inh	Mtb hypoxia rep	Mtb FBA inh	GDH-TPI counter-1	FadD28 binding	Mtb FBA inh conf	GDH-TPI counter-2
O=C(Oc1ccc2ccccc2c1)c1cncc(Br)c1	.	-	-	-	-	.	.
CCCC(O)(c1ccc(Cl)cc1)C(CN1CCOCC1)c1ccc(Cl)cc1 (stereo not given)	-	-	30.5	-	-	97.4	69.8
CC(=NNC(=O)c1sc(NS(=O)(=O)c2ccc(C)cc2)nc1C)c1sc(N)nc1C	.	-	.	.	.	.	.
CCN(C(=S)Nc1cccnc1)c1cccc2ccccc12	.	-	49	-	-	148	128
O=C(c1ccccc1)c1coc2ccc(O)c(CN3CCOCC3)c12	-	-	-	-	-	.	.
Cc1cc(OC(C)C(=O)NCc2ccncc2)c2c(C)cc(=O)oc2c1 (stereo not given)	-	-	83.6	-	-	169.4	158.9
CCC(C)Sc1cccc(-c2nc3cc(C)ccn3c2NC2CCCCC2)c1 (stereo not given)	-	-	45	-	-	140	133
COC(=O)C1=CN(Cc2ccc(OC)c(OC)c2)C=C(C(=O)OC)C1c1ccc(F)cc1	-	.	97	-	-	+	142
CCOc1ccc(NC(=S)Nc2cccc3cnccc23)cc1	-	.	-	-	-	.	.
CCCCCCc1cc2cc(C(=O)OCC)c(=O)oc2cc1O	.	-	44	-	-	136	97
CC(=O)Nc1ncnc2c1c(-c1ccc(Cl)cc1)nn2C(C)(C)C	.	-	49.5	-	-	80.8	75.1
CO[C@@H]1CN(C)C(=O)c2ccc(NC(=O)C3CC3)cc2OC[C@H](C)N(C(=O)NC(C)C)C[C@@H]1C	-	.	.	.	.	.	.
C[C@H](NC(=O)C[C@@H]1C[C@@H]2c3cc(NC(=O)CN(C)C)ccc3O[C@@H]2[C@H](CO)O1)c1ccccc1	-	.	.	.	.	.	.
O=C(O)c1cccc(N/N=C/c2ccc(OC(F)(F)F)cc2)c1	-	.	-	-	?	.	.
O=C1CCCC2=C1C(c1ccc(O)c(O)c1)Nc1ccc3ccccc3c12 (stereo not given)	-	-	-	-	-	.	.
CCc1ccc(OC(=O)c2cncc(Br)c2)cc1	-	-	-	-	-	.	.
CC1=CC2=NC(=O)/C(=C\c3cc(C)n(-c4ccccc4)c3C)C(=N)N2O1	-	-	-	-	-	.	.
CCOC(=O)c1cc2c(s1)-c1ccccc1CC2	-	.	49	-	-	-	-
O=C(CN1C(=O)C2C3C=CC(C3)C2C1=O)Nc1ccc2nccnc2c1 (stereo not given)	-	-	27	-	-	+	+
CCCC(=O)Nc1c(-c2ccc(OC)cc2)c(=O)c2ccccc2n1C	-	-	28.4	-	-	-	-
O=C(C[C@H]1CC[C@H]2[C@@H](COC[C@H](O)CN2S(=O)(=O)c2ccc(F)cc2)O1)N[C@H]1CCN(Cc2ccccc2)C1	-	.	.	.	.	.	.
CCc1cc(=O)oc2c(C)c(OCC(=O)NC3CC(C)(C)NC(C)(C)C3)ccc12	-	-	37.5	-	-	139.2	124.0
CCn1c(C)csc1=NC(=S)Nc1ccccc1C	.	-	.	.	.	.	.
C[C@@H]1CN([C@H](C)CO)S(=O)(=O)c2ccc(-c3cncnc3)cc2O[C@@H]1CN(C)C	-	.	.	.	.	.	.
O=C(CN1CCCCC1)NN=Cc1ccc(Cl)cc1	.	-	.	.	.	.	.
SMILES	BioA inh	Mtb hypoxia rep	Mtb FBA inh	GDH-TPI counter-1	FadD28 binding	Mtb FBA inh conf	GDH-TPI counter-2
O=C(c1cc(-c2cccs2)nc2ccccc12)N1CCN(CCO)CC1	-	-	99	-	-	+	+
CCn1c2ccccc2c2cc(/C=N/n3cnnc3)ccc21	-	.	32.5	46.3	-	58.9	48.1
Cc1nc(N2CCOCC2)c(C#N)c2c1COC(C)(C)C2	.	-	51.1	-	-	-	-
COc1ccc(CC2CN3C(=NCC3Cc3ccc(O)cc3)N2CC(C)NC(=O)CCC2CCCCC2)cc1 (stereo not given)	.	-	.	.	.	.	.
COc1cccc(CNC(=O)c2ccc3c(c2)N(C)CCS3)c1OC	-	-	88	-	-	49	45
CCOC(=O)C(=NO)C(C)=NNC(C)=O	.	-	.	.	.	.	.
Cc1ccc(S(=O)(=O)N[C@@H]2C=C[C@H](CC(=O)N3CCC(Cc4ccccc4)CC3)O[C@@H]2CO)cc1	-	.	.	.	.	.	.
COc1ccccc1C(=O)Nc1ccc2c(c1)C(=O)N(C)[C@H]1CC[C@@H](CC(=O)NCCc3ccncc3)O[C@@H]1CO2	-	.	.	.	.	.	.
CCC1(C)Cc2ccccc2-c2nc[nH]c(=O)c21 (stereo not given)	-	-	-	-	-	.	.
CC=Cc1ccc2n(c1=O)C[C@H]1[C@H](CO)[C@@H](C(=O)N3CCc4ccccc4C3)[C@@H]2N1Cc1ccccc1 (mixture of isomers)	-	.	.	.	.	.	.
COC(=O)/C(=C/Nc1cccc2ccccc12)[N+](=O)[O-]	.	-	74	-	-	98	80
CCOC(=O)C1=C(C)NC(=O)NC1c1cn(-c2ccccc2)nc1-c1cccs1 (stereo not given)	-	-	-	-	-	.	.
COc1ccc2nc(Nc3nc4cc5c(cc4s3)OCO5)sc2c1	.	-	57	-	-	+	+
CN1C(=O)c2cc(NC(=O)c3cccc(F)c3)ccc2OC[C@H]2O[C@H](CC(=O)Nc3ccccc3)CC[C@H]21	-	.	.	.	.	.	.
O=C(N/N=C1\CCS(=O)(=O)c2ccc(F)cc21)c1ccc([N+](=O)[O-])cc1	-	.	-	-	-	.	.
